Compounds with a hit are over-represented: about 1.2% of the library has one in this group of screens.
Akt phos inh = Akt phosphorylation inhibition | Neuro2A IGF-stimulated pAkt S473 HTRF, 20 min; hits give low values | activity change, % for hits at 50 µM | actives 0.32% (n = 360,000) | AID 651550; in the data active = activity change below about -80%; inconclusive = mostly about -51% to -80%; note: % is set by controls: 0 for no effect and ±100 for the full control effect
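Single-point screen (50 µM final compound) in Neuro2A cells stimulated 20 min with 6 nM IGF at 37 deg C. After lysis, Ser473-phosphorylated Akt read by HTRF (ex 330 nm, em 615/665 nm) as the 665/615 ratio.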
RXFP1 agonist = agonists of human relaxin receptor RXFP1 | actives 0.3% (n = 370,000) | HEK293T-RXFP1 cAMP TR-FRET, 30 min; response scale: percent of porcine relaxin response, buffer zero | AID 2676 | Potency, µM (titrated, usually from 57.5 µM), for the others: top-dose activation, actives largely listed as activators | Q9HBX9; active = well fitted activation curve with a large enough effect; inconclusive = small, poorly fitted or top-dose-only effect; note: potency is the fitted concentration of half-maximal effect; % is set by controls: 0 for no effect and ±100 for the full control effect; nearly all actives have a fitted effect of over 60% in size
Target sequence (Q9HBX9 whole entry, looked up): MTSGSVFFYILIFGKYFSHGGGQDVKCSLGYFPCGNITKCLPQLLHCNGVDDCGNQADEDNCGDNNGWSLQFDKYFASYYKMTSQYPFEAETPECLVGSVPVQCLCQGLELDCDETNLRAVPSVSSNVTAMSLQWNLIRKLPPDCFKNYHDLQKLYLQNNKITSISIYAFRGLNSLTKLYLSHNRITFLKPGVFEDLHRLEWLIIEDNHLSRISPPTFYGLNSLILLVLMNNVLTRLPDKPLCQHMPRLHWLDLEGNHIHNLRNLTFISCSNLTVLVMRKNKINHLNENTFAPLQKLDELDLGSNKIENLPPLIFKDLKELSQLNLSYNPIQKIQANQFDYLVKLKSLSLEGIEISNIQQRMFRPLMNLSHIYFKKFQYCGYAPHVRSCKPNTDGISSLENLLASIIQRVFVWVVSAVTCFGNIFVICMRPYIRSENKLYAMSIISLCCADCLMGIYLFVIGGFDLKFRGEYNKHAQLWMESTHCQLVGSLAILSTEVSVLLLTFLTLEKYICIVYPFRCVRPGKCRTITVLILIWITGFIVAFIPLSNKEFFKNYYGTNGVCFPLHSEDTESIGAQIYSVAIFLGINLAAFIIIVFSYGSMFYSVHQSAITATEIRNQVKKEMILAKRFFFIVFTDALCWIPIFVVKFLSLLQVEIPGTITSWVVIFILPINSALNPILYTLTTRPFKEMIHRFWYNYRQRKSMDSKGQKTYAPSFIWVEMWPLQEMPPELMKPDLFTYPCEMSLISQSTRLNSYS
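HEK293T cells stably expressing RXFP1 were pretreated with the PDE4 inhibitor Ro 20174, exposed to compounds for 30 min at 37C, lysed, and cAMP was read by TR-FRET. Data normalized to buffer (basal) and 29 nM porcine relaxin (100%).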
gsp antag = gsp mutant antagonism; gsp-mutant cells, cAMP HTRF, 30 min; Potency, µM (titrated, usually from 76.9 µM), without a hit: at the top dose activity change, negative = inhibition, actives largely listed as inhibitors; actives 0.4% (n = 340,000); AID 624288; calls by dose curve; cell line not stated here;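 note: intracellular cAMP measured with PDE inhibitor Ro 20-1724 present during compound exposure; potency is the fitted concentration of half-maximal effect; % is set by controls: 0 for no effect and ±100 for the full control effect; nearly all actives have a fitted effect of over 65% in size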
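G418-selected cells were plated in DMEM/10% FBS for 16-24 h at 37C, then treated with compounds plus the PDE inhibitor […] (300 uM solution added) for 30 min at 37C. Intracellular cAMP was measured by HTRF after 30 min lysis at room temperature.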
gsp agonist = activates gsp, the McCune-Albright syndrome mutation. gsp mutant cells, cAMP HTRF, 30 min. Potency, µM (highest dose often 76.9 µM), inactives show top-dose activation (cAMP increase), hits mostly activators. actives 0.13% (n = 340,000). AID 624287; active = well fitted activation curve with a large enough effect; inconclusive = small, poorly fitted or top-dose-only effect, or another doubt; inactive = no such curve, though single readings can be large or run the other way; cell line not stated here;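 note: phosphodiesterase inhibitor Ro 20-1724 added with compounds to block cAMP breakdown; potency is the fitted concentration of half-maximal effect; nearly all actives have a fitted effect of over 60% in size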
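Cells in DMEM/10% FBS with G418 were pretreated with compounds in DMSO plus […] (300 uM stock) for 30 min at 37C. cAMP was measured by HTRF (cAMP-d2 plus anti-cAMP antibody-K) after 30 min at room temperature.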
RXFP1 antagonist = blocks the human relaxin receptor RXFP1; Q9HBX9; HEK293-RXFP1, relaxin-stimulated cAMP HTRF, 30 min; hits give low values; activity change, negative = inhibition, % at 57.5 µM; actives 0.59% (n = 350,000);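 active = activity change of -60% or lower, but not beyond a set lower limit; inconclusive = change between -60% and -40%, or beyond the set limit; inactive = change above -40%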; note: % is set by controls: 0 for no effect and ±100 for the full control effect
The depositor's hits bear a star; i = inactive; ? = inconclusive; . = no result shown; [ ] = dose if it differs, or a comment.

SMILES | Akt phos inh | RXFP1 agonist | gsp antag | gsp agonist | RXFP1 antagonist
CCn1c(=S)[nH]c2scc(-c3cccs3)c2c1=O | i | 16µM* | -18% | ? | -14
COCCNC(=O)CN1C(=O)/C(=C/c2ccccc2)Oc2ccc(C(C)(C)C)cc21 | i | 5% | 28µM* | 13% | -16
CCCCN1C(=O)c2ccc(C(=O)Nc3ccc(C)c(S(=O)(=O)N(C)C)c3)cc2C1=O | i | 1% | 28µM* | -11% | -13
COc1cccc(CNC(=O)CSCc2cnn(-c3ccccc3)c2-n2cccc2)c1OC | -119%* | 1% | ? | -13% | -6
COc1ccccc1-c1c(C)nn2c(N3CCCCCC3)cc(C)nc12 | i | 3% | 35µM* | 1% | .
COc1ccc(C2C(=O)N(C3CCCCCC3)CC(=O)N2CCc2ccc(OC)c(OC)c2)cc1 (configuration not stated) | . | 1% | . | . | 15
CCCCC(=O)Nc1c(C(=O)N2CCN(c3ccccc3)CC2)oc2ccccc12 | . | 12% | . | . | ?
COc1ccc(CN2C(=O)c3cccnc3C2=O)cc1S(=O)(=O)N1CCCCC1C (configuration not stated) | i | 7.1µM* | 29% | 7.1µM* | 28
Cc1ccc(NC(=O)CSc2nc3ccccc3c3nc(CCn4c(C)nc5ccccc54)nn23)cc1F | . | -1% | . | . | -1
Cc1sc(-n2c(C)cc(/C=C3\SC(=S)NC3=O)c2C)c(C#N)c1C | . | 1% | -39% | 10% | -105*
O=C(CSc1nc2ccccc2o1)Nc1ccc(N2CCOCC2)cc1 | -94%* | 0% | ? | 21% | -7
O=C(C#Cc1ccccc1)c1ccc([N+](=O)[O-])cc1 | i | -1% | 4% | 7%[15.4 µM] | -61*
COc1ccc(CCNc2nc(-c3ccc(O)cc3)cs2)cc1OC | i | 3% | 35µM* | 7% | -10
CCOC(=O)c1c(-c2ccccc2)oc2ccc(OCC(O)CNCCN(C)C)cc12 (configuration not stated) | i | 0% | 13% | 8%[15.4 µM] | -100*
O=c1[nH]c2ccccc2n1CCCN1CCN(C(c2ccccc2)c2ccccc2)CC1 | . | 4% | . | . | -75*
O=C(OCC(COC(=O)c1cccnc1)(COC(=O)c1cccnc1)COC(=O)c1cccnc1)c1cccnc1 | . | . | . | . | 3
CC(=O)Nc1ccc(NS(=O)(=O)c2cc([N+](=O)[O-])ccc2C)cc1 | i | 2% | . | 7%[15.4 µM] | -4
Cc1[nH]nc2c1C(=O)CC(C)(C)C2 | -110%* | -1% | 1% | -6% | -5
O=C(O)c1cc2nc3c(c(C(F)(F)F)n2n1)CCc1ccccc1-3 | -114%* | 2% | 0%[15.4 µM] | 28% | -7
Cn1c(CSc2ncccn2)nnc1SCC(=O)N1CCCc2ccccc21 | i | 2% | -2% | 13% | -8
CC1(C)CC[C@]2(C(=O)O[C@@H]3O[C@H](CO)[C@@H](O)[C@H](O)[C@H]3O)CC[C@]3(C)C(=CCC4[C@@]5(C)CC[C@H](O[C@@H]6O[C@H](C(=O)O)[C@@H](O[C@H]7OC[C@@H](O)[C@@H](O)[C@@H]7O)[C@H](O)[C@H]6O)C(C)(C)C5CC[C@]43C)[C@@H]2C1 (some centres not stated) | i | . | 6% | . | .
O=C(CNS(=O)(=O)c1ccc2ccccc2c1)OCC(=O)c1ccc(Br)s1 | i | 25% | 14% | 8.9µM* | -9
COc1ccc(/C=C2/SC(=S)N(c3ccc(S(=O)(=O)Nc4nccs4)cc3)C2=O)cc1 | i | 0% | 32µM* | 9%[15.4 µM] | -80*
CC(C)(C)c1nc(SCC(=O)c2ccccc2)c2ccccc2n1 | i | -1% | -17% | 4%[15.4 µM] | -67*
CC(C)Cn1c(/C=C/c2ccccc2)nc2ccccc21 | i | 4% | ? | 21% | -66*
SMILES | Akt phos inh | RXFP1 agonist | gsp antag | gsp agonist | RXFP1 antagonist
COc1c2c(nc3occc13)C(CC=C(C)C)(OC)C(=O)C=C2 (configuration not stated) | i | 0% | -4% | -3%[15.4 µM] | -62*
Cc1ccc(NC(=O)COc2ccccc2C(N)=O)cc1S(=O)(=O)N1CCCCCC1 | i | 0% | 35µM* | ? | -14
Cc1ccc(Nc2nc(Cl)nc(NC(C)(C)C)n2)cc1 | i | 0% | -16% | -27% | -71*
O=C1c2ccccc2C(=O)c2c(NCc3cccnc3)cccc21 | i | 0% | -11% | -33% | 7
O=C(CN1C(=O)c2cccc3cccc(c23)C1=O)NCCCO | i | 7% | 2% | 14µM* | 8
CC(=O)c1sc(NC(=O)C(C)C)nc1C | i | 8.9µM* | 27% | ? | 8
O=C(Nc1ccc(F)c(Cl)c1)C1CCCN1S(=O)(=O)c1ccc(F)cc1 (configuration not stated) | . | -1% | . | . | -10
Cc1cc(/C=N/n2cnnc2)c(C)n1-c1ccc(OCc2ccc(Cl)cc2Cl)cc1 | i | 0% | 4% | -2% | -21
CCOc1ccccc1CNC(=O)c1ccc2nc(N3CCC(C)CC3)sc2c1 | . | 2% | . | . | -16
Cc1cccc(-n2c(SCCC(=O)O)nnc2-c2cccs2)c1C | -115%* | 2% | -1%[15.4 µM] | 11% | 2
CCCCCn1c(CCCNC(=O)c2ccccc2)nc2ccccc21 | . | -3% | . | . | .
N#Cc1ccc(NC(=O)C2Cc3ccccc3CN2S(=O)(=O)c2ccc(F)cc2)cc1 (configuration not stated) | . | 0% | . | . | -5
Cc1ccc(CN(Cc2ccco2)C(=O)COc2cc(C)c(Cl)c(C)c2)cc1 | . | 0% | . | . | .
CC(C)(C)C1C/C(=C/c2ccccn2)C(=O)/C(=C/c2ccccn2)C1 (configuration not stated) | i | -2% | -21% | -23% | -1
O=c1c2ccccc2n(Cc2cccc(F)c2)c(=O)n1Cc1ccccc1Cl | . | -4% | . | . | -13

Screening results deposited in PubChem by National Center for Advancing Translational Sciences (NCATS).
